Several values for one entry are separate records, joined by “and”; a condition that tells them apart may be missing. Equal values may be shown once. Activity calls are given as the source filed them.
Legend:
[1] = test system: PRMT1 (protein arginine N-methyltransferase 1); assay: PRMT1 binders on small-molecule microarrays, primary screen, biochemical, small-molecule microarray, 635 nm fluorescence (AID 1088); conditions: small-molecule microarray binding, higher = more signal;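 note: binding of Prmt1 protein to compounds spotted on small-molecule microarray slides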
[2] = yeast growth modulation, basal conditions, primary screen, YJM789 clinical isolate, OD600, 24 h (AID 1089);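 note: growth of clinical yeast isolate S. cerevisiae YJM 789 seeded 1000 cells per well; test concentration not given here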; conditions: S. cerevisiae YJM789 growth, higher = more signal, called active from +8 up or from −8 down
[3] = fission yeast growth modulation, primary screen, strain 972, OD600, 24 h, no modulator (AID 1090);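 note: basal condition with compound alone and no growth modifier present; test concentration not given here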; conditions: S. pombe 972 growth, higher = more signal, called active from +8 up or from −8 down
[4] = S. cerevisiae growth modulation with rapamycin, primary screen, strain BY4716, OD600, 96 h (AID 1091); conditions: higher = more signal, called active from +8 up or from −8 down; note: test concentration not given here
[5] = target: Torsin-1A-interacting protein 2 (Homo sapiens) (UniProt Q8NFQ8); assay: LULL1 binders on small-molecule microarray, primary screen, cell lysate, human LULL1 lysate, 635/667 nm fluorescence (AID 1092); conditions: hLULL1 lysate binding, 635 nm fluorescence, higher = more signal;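 note: probe is lysate of COS7 cells overexpressing human LULL1; score merges per-feature 667 nm fluorescence with signal-to-noise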
[6] = E. coli growth modulation, two-sided OD650, primary screen, E. coli filamentation project, strain DRC41, 24 h (AID 1093); conditions: OD650, 24 h, higher = more signal, called active from +8 up or from −8 down;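 note: MC1000 strain lacking acrAB efflux and sulA so SOS filamentation is blocked; test concentration not given here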
[7] = small-molecule microarray binders of probe aLefty2, primary screen, biochemical, biotinylated probe, 635/667 nm fluorescence (AID 1094); conditions: higher = more signal;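 note: score merges spot fluorescence near 667 nm with spot signal-to-noise ratio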
[8] = test system: Noggin (protein binding on small-molecule microarray); assay: Noggin binders on small-molecule microarray, primary screen, biochemical, 635/667 nm fluorescence (AID 1095); conditions: 635 nm fluorescence, higher = more signal;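 note: score merges 667 nm feature fluorescence with signal to noise over triplicate slides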
[9] = target: Neurogenic locus notch homolog protein 3 (Homo sapiens) (UniProt Q9UM47); assay: NOTCH3 binders on small-molecule microarray, primary screen, biochemical, 635/667 nm fluorescence (AID 1096); conditions: NOTCH3 binding, 635 nm fluorescence, higher = more signal
[10] = small-molecule microarray binders of probe aEGFR, primary screen, biochemical, biotinylated probe, 635/667 nm fluorescence (AID 1097); conditions: higher = more signal;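 note: probe is a biotinylated anti-EGFR antibody binding compounds printed on slides; score combines fluorescence near 667 nm and signal to noise of each spot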
[11] = test system: Plasmodium falciparum Sir2 (PF13_0152, Sir2A); assay: pfSir2 binders on small-molecule microarrays, primary screen, biochemical, small-molecule microarray, 635 nm fluorescence (AID 1098); conditions: small-molecule microarray binding, fluorescence 635 nm; higher = more signal;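 note: score merges spot fluorescence intensity with its signal-to-noise ratio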
[12] = small-molecule microarray binders of probe aDKK1, primary screen, biochemical, biotinylated probe, 635/667 nm fluorescence (AID 1099); conditions: higher = more signal;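 note: score merges 667nm spot fluorescence with signal to noise across triplicate slides; reference of the scale not given here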
[13] = small-molecule microarray binders of probe aCHRDL2, primary screen, biochemical, biotinylated probe, 635/667 nm fluorescence (AID 1100); conditions: higher = more signal
[14] = splicing luciferase reporter signal modulators, primary screen, spliceosome inhibition project, cell-based, HEK293, splice +/- reporter (AID 1101); conditions: luminescence, 24 h, higher = more signal, called active from +8 up or from −8 down;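 note: HEK293 cells carrying a splicing-competent luciferase reporter gene; test concentration not given here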
[15] = target: Fibroblast growth factor 10 (Homo sapiens) (UniProt O15520); assay: FGF10 binders on small-molecule microarrays, primary screen, biochemical, small-molecule microarray, 635 nm fluorescence (AID 1102); conditions: FGF10 binding, fluorescence 635 nm, higher = more signal
[16] = test system: glycogen synthase kinase-3 (GSK3A per assay name; protocol says GSK3B); assay: GSK3 binders on small-molecule microarrays, primary screen, biochemical, small-molecule microarray, 635 nm fluorescence, GSK3A (AID 1103); conditions: small-molecule microarray binding, fluorescence 635 nm; higher = more signal; note: the record names both GSK3A and GSK3B
[17] = target: Epidermal growth factor receptor (Homo sapiens) (UniProt P00533); assay: EGFR binders on small-molecule microarrays, primary screen, biochemical, small-molecule microarray, 635 nm fluorescence (AID 1104); conditions: EGFR binding, higher = more signal;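 note: score merges 667 nm emission intensity with spot signal to noise over triplicate slides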
[18] = target: Follistatin-related protein 3 (Homo sapiens) (UniProt O95633); assay: FSTL3 binders on small-molecule microarrays, primary screen, biochemical, small-molecule microarray, 635 nm fluorescence (AID 1105); conditions: FSTL3 binding, higher = more signal;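 note: score merges emission near 667 nm and signal to noise per printed spot across three slides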
[19] = target: Dickkopf-related protein 1 (Homo sapiens) (UniProt O94907); assay: DKK1 binders on small-molecule microarrays, primary screen, biochemical, small-molecule microarray, 635 nm fluorescence scan (AID 1106); conditions: DKK1 binding, higher = more signal;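 note: score merges emission near 667 nm with signal to noise over three replicate slides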
[20] = test system: Inhibin beta A chain (activin A); assay: INHBA (activin A) binders on microarrays, primary screen, biochemical, small-molecule microarray, 635 nm fluorescence scan (AID 1107); conditions: small-molecule microarray binding, higher = more signal;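 note: mouse activin A protein probed at 4.33 µg/mL on printed slides; score merges bound-protein fluorescence near 667 nm with spot signal-to-noise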

Sequence of Dickkopf-related protein 1 (Homo sapiens) (O94907 whole entry, looked up): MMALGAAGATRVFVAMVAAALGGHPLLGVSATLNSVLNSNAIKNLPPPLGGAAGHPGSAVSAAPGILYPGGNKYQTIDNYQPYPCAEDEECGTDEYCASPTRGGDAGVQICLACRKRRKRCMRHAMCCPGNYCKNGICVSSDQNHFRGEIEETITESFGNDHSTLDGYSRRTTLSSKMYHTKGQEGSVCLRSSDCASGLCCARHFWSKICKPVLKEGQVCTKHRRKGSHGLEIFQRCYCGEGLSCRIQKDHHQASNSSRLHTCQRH
Sequence of Torsin-1A-interacting protein 2 (Homo sapiens) (Q8NFQ8 whole entry, looked up): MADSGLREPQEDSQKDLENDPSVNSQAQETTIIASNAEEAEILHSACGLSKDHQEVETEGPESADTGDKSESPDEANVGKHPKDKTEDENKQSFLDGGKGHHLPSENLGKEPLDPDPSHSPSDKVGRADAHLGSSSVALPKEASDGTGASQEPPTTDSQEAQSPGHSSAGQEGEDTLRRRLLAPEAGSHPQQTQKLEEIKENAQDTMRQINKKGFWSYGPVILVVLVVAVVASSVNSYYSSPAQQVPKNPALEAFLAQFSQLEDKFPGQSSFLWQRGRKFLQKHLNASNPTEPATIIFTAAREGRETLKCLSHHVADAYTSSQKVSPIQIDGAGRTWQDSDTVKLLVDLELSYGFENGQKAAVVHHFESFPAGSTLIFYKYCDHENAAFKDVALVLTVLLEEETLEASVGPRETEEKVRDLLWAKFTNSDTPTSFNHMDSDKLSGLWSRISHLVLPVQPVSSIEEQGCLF
Sequence of Epidermal growth factor receptor (Homo sapiens) (P00533 whole entry, looked up): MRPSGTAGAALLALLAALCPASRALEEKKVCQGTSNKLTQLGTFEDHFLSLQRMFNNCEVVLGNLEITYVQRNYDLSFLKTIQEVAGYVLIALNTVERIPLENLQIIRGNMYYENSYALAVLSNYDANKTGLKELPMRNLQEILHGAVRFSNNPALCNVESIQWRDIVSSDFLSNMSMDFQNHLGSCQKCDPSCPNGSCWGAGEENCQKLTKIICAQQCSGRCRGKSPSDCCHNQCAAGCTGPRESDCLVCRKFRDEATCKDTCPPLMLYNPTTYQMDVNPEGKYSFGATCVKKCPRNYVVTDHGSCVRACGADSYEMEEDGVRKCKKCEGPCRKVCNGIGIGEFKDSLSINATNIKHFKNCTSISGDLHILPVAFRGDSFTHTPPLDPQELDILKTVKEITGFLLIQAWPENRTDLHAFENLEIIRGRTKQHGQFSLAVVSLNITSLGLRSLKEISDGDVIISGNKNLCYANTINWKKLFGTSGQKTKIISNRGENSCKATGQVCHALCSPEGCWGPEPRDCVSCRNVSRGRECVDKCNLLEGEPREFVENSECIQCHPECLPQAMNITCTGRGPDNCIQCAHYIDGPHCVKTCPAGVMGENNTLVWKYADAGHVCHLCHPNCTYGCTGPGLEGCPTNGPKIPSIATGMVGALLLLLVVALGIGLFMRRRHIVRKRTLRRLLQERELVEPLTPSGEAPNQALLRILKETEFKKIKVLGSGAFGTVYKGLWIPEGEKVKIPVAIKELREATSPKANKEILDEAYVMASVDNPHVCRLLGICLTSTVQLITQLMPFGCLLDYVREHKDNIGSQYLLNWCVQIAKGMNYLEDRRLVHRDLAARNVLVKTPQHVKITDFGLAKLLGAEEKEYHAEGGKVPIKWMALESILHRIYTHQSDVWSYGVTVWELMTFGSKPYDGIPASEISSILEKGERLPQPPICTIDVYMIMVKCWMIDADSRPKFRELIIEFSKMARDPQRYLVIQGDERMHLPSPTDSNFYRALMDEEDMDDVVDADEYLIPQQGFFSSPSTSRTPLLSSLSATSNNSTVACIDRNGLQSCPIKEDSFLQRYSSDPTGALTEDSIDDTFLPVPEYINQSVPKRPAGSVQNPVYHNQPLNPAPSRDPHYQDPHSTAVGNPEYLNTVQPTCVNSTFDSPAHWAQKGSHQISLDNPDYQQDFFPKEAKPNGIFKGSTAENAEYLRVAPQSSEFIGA
Sequence of Neurogenic locus notch homolog protein 3 (Homo sapiens) (Q9UM47 whole entry, looked up): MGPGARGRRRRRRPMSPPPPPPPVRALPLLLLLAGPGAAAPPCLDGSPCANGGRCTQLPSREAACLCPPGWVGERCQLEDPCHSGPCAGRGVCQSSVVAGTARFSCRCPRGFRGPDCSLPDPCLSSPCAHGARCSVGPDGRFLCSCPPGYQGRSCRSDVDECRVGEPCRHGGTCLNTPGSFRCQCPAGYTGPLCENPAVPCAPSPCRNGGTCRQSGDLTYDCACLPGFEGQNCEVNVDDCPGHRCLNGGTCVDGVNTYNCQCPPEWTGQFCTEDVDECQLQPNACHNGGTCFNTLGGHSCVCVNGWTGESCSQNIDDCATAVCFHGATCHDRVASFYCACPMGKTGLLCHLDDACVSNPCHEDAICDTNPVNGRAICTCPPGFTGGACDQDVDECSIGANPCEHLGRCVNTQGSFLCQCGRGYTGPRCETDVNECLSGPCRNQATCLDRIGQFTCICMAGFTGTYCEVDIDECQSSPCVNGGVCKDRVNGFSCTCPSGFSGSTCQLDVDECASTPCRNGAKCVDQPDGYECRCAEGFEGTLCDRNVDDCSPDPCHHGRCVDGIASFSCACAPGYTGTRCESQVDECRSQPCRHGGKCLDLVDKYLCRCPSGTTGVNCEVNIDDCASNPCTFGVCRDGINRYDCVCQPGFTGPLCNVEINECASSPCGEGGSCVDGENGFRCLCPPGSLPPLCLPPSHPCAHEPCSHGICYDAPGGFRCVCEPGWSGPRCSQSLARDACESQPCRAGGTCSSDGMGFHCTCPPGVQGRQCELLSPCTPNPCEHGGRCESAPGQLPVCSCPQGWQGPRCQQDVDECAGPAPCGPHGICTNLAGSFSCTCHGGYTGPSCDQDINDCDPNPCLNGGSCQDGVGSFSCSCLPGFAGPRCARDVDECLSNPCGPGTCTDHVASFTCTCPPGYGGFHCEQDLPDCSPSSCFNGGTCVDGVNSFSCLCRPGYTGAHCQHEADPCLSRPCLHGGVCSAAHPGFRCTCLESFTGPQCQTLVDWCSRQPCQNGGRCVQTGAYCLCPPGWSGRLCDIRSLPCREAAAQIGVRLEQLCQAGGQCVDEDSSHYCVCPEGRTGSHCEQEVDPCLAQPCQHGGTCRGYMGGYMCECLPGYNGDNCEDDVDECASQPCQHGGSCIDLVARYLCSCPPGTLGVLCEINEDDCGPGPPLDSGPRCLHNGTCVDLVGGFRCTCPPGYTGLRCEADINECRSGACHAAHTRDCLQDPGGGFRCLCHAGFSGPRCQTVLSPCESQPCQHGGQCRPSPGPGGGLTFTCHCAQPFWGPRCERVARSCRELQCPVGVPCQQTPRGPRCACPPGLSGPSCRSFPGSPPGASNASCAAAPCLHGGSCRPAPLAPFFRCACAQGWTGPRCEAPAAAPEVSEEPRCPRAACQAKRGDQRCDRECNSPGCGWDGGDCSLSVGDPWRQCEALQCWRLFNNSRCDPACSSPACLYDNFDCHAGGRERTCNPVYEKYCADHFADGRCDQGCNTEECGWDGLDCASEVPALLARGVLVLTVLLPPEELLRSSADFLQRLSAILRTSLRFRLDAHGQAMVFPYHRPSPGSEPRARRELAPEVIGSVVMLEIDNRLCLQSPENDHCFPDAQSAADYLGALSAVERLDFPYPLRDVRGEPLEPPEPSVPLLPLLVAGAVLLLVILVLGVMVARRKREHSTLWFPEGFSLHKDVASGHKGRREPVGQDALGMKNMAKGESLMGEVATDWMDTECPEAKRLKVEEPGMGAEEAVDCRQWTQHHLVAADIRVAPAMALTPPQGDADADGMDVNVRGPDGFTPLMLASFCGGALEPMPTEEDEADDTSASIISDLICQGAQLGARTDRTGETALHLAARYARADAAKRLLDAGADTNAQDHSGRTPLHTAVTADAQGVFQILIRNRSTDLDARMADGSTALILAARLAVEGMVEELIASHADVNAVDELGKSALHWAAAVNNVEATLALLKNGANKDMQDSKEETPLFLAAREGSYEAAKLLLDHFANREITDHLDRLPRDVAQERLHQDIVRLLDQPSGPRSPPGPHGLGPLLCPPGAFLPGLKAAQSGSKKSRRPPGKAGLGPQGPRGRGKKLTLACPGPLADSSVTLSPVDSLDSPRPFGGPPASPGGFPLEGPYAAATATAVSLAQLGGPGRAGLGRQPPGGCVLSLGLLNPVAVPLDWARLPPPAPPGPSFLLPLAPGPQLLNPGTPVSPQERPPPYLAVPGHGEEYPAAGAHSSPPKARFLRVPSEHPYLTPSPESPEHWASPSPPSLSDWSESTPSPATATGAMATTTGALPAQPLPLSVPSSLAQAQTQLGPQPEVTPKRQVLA
Sequence of Follistatin-related protein 3 (Homo sapiens) (O95633 whole entry, looked up): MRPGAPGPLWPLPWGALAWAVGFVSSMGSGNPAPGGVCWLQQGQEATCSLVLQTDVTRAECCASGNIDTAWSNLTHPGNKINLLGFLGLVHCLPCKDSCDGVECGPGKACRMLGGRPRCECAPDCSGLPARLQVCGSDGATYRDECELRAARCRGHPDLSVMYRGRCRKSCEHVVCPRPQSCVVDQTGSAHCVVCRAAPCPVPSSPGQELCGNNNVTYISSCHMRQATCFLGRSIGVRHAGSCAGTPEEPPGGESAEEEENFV
Sequence of Fibroblast growth factor 10 (Homo sapiens) (O15520 whole entry, looked up): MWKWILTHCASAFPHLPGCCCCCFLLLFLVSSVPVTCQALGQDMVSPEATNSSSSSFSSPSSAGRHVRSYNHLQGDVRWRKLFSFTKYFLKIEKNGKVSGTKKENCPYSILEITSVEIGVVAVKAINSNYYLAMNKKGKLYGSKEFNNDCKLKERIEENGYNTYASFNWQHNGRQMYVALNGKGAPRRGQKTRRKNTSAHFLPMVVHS

Row | Compound | composite z-score [1] | z-score [2] | z-score [3] | z-score [4] | composite z-score [5] | z-score [6] | composite z-score [7] | composite z-score [8] | composite z-score [9] | composite z-score [10] | composite z-score [11] | composite z-score [12] | composite z-score [13] | z-score [14] | composite z-score [15] | composite z-score [16] | composite z-score [17] | composite z-score [18] | composite z-score [19] | composite z-score [20]
1 | C[C@@H](ON=C1[C@H]2CCn3c(=O)n(-c4ccccc4)c(=O)n3[C@H]2[C@H](O)[C@@H]2O[C@H]12)c1cn([C@H](CO)Cc2ccccc2)nn1 | 0.587 | -0.217 (inactive) | -0.165 (inactive) | 0.0121 (inactive) | 0.61 | 0.381 (inactive) | -0.282 | 0.557 | 0.668 | -0.194 | 0.494 | -0.173 | -0.569 | 0.211 (inactive) | 0.416 | 0.438 | 0.419 | 0.572 | 0.462 | -0.0477
2 | C=CCN(C(=O)C1N(CCCCCCO)C(=O)C2C(C(=O)O)C3C=CC21O3)C(C)(C)C (stereo not given) | -0.334 and -0.47 | -0.686 (inactive) and -0.559 (inactive) | -1.43 (inactive) and -0.867 (inactive) | -0.235 (inactive) and -0.724 (inactive) | -0.773 and 2.17 | 0.137 (inactive) and -0.31 (inactive) | -0.231 and -0.0217 | -2.53 and -1.64 | -0.763 and -1.42 | -0.253 and -0.375 | 2.09 and 0.74 | -0.164 and -0.432 | 0.991 and 1.09 | 0.717 (inactive) and 1.5 (inactive) | -2.17 and -2.31 | -1.18 and -1.05 | -2.13 and -1.6 | -2.45 and -1.52 | -3.24 and -3.14 | -3.68 and -2.77
3 | COCn1c2ccccc2c2nnc(C(C)=O)nc21 | -0.217 and 0.724 | -0.405 (inactive) and -0.362 (inactive) | -0.267 (inactive) and -1.08 (inactive) | -0.189 (inactive) and -0.135 (inactive) | -0.0703 and 0.184 | -0.35 (inactive) and -0.768 (inactive) | -0.0702 and -0.0137 | 0.1 and 0.372 | -0.007 and 0.307 | -0.0398 and -0.123 | -0.137 and 0.312 | -0.228 and -0.221 | -0.42 and -0.408 | -0.592 (inactive) and -0.85 (inactive) | 0.529 and 0.182 | -0.0671 and 0.0307 | 0.574 and 0.979 | 0.383 and 0.277 | 0.808 and 0.152 | 0.12 and 0.483
4 | Cc1cc2c(nc1C)CCCN2CC(O)CN1CCCc2nc(-c3ccc(Br)cc3)ccc21 (stereo not given) | 1.55 and 1.54 | 0.612 (inactive) and 1.25 (inactive) | -3.62 (inactive) and -0.716 (inactive) | -1.15 (inactive) and -0.578 (inactive) | 1.25 and 1.75 | -0.804 (inactive) and 0.109 (inactive) | 0.467 and 0.823 | 1.02 and 0.741 | 1.1 and 1.11 | 0.304 and 0.48 | 1.16 and 0.822 | 0.116 and 1.46 | 0.334 and 0.608 | -0.605 (inactive) and -0.58 (inactive) | 1.21 and 1.31 | 1.29 and 1.14 | 0.852 and 1.05 | 1.43 and 1.25 | 1.06 and 1.08 | 1.33 and 1.31
5 | C=CCN(CCCCC)C(=O)C1N(CCCCCCO)C(=O)C2C(C(=O)O)C3C=CC21O3 (stereo not given) | 0.19 and -0.725 | -0.657 (inactive) and -0.677 (inactive) | -0.849 (inactive) and -0.744 (inactive) | -0.44 (inactive) and -0.767 (inactive) | 0.565 and 1.97 | -0.617 (inactive) and -0.541 (inactive) | -0.126 and -0.0198 | -2.33 and -1.76 | -0.968 and -0.32 | -0.322 and -0.32 | 1.34 and 1.33 | -0.3 and -0.257 | 0.933 and 0.677 | -0.372 (inactive) and 0.305 (inactive) | -1.23 and -1.99 | -0.699 and -1.32 | -1.76 and -2.1 | -2.21 and -0.897 | -3.08 and -2.95 | -0.194 and -1.46
6 | C=C[C@@H](OC)[C@H](O)c1ccc(OCCO)cc1 | 0.194 and -0.0886 | -0.0303 (inactive) and -2.64 (inactive) | 0.331 (inactive) and -1.68 (inactive) | -0.603 (inactive) and -0.883 (inactive) | 1.5 and -0.567 | -0.443 (inactive) and 2.25 (inactive) | -0.0466 and -0.0666 | -0.902 and -0.131 | -0.19 and -0.876 | -0.383 and -0.265 | 1.43 and -0.202 | 0.644 and -0.649 | 0.75 and 0.283 | -0.462 (inactive) and -2.83 (inactive) | -0.72 and -1.24 | -0.586 and -1.15 | -1.55 and -0.957 | -0.782 and -0.109 | -1.06 and -0.955 | -0.294 and -1.79
7 | CC(C)OC(=O)C=C1C[C@@H](c2ccccc2)O[C@@H](c2ccccc2)O1 | 1.5 and 1.54 | -0.023 (inactive) and 0.548 (inactive) | -4.66 (inactive) and -7.08 (inactive) | -0.793 (inactive) and 0.632 (inactive) | 3.33 and 3.12 | 0.551 (inactive) and 0.884 (inactive) | 0.0528 and 0.269 | 1.09 and 0.798 | 1.09 and 1.13 | 0.302 and 0.366 | 0.733 and 1.54 | 0.164 and 0.272 | 0.0614 and 0.847 | 0.0661 (inactive) and 2.56 (inactive) | 1.45 and 1.42 | 1.34 and 1.31 | 0.65 and 0.664 | 1.44 and 1.41 | 0.527 and 0.481 | -0.0632 and 1.05
8 | C=CCN(C(=O)C1N(C(C)(C)CO)C(=O)C2C(C(=O)O)C3C=CC21O3)c1ccc(OC)cc1 (stereo not given) | -0.504 and -1.28 | 0.0659 (inactive) and 1.13 (inactive) | -1.08 (inactive) and 0.202 (inactive) | 0.558 (inactive) and 0.921 (inactive) | 0.841 and 0.2 | 2.3 (inactive) and 1.15 (inactive) | 0.0499 and 0.0174 | -2.91 and -3.66 | -0.702 and -1.29 | -0.263 and -0.315 | -0.138 and 0.012 | 0.0931 and -0.0192 | 1.23 and 1.02 | -1.01 (inactive) and 0.0922 (inactive) | -0.966 and -2.03 | -0.751 and -1.28 | -1.84 and -1.43 | -2.02 and -2.33 | -4.14 and -3.71 | -1.01 and -5.89
